According to PubChem BioAssay (Tox21):
Inconclusive results are not listed. Calls of active or inactive are those of the source. Calls follow the shape of the dose curve; as a rule, active = well fitted cell-killing curve with a large enough effect in the repeat runs; inconclusive = weak or mixed curves, or effect the other way; inactive = flat fitted curve, though single readings scatter.

Assay: qHTS RealTime-Glo MT Cell Viability Assay in HEK293 cells - 0 hour (AID 1224880); also: nearly all actives have a fitted effect of over 45% in size; as to activity change, negative = cytotoxicity: top concentration of the series differs between compounds
Conditions: RealTime-Glo luminescence; series mostly up to 76.8 µM; activity change, negative = cytotoxicity: at the top concentration
Description: U.S. Tox21 Program National Center for Advancing Translational Sciences [NCATS] NIH Chemical Genomics Center [NCGC] U.S. Environmental Protection Agency [EPA] National Institutes of Environmental Health Sciences [NIEHS] National Toxicology Program [NTP] U.S. Food and Drug Administration [FDA] Tox21 Assay Overview: Measure of cell viability is critical in the cell-base assay. Analysis of cell viability is necessary for the characterization of cell responses to cytotoxic drugs and environmental stress. A RealTime-Glo MT Cell Viability Assay to monitor cell viability in real time of continues cell culture during 40 hours of compound treatment was used to screen Tox21 10K library compounds in Hek293 cells. The RealTime-Glo MT Cell Viability Assay is a nonlytic, homogeneous, bioluminescent method to measure cell viability in real time using a simple, plate-based method. The assay involves adding NanoLuc luciferase and a cell-permeant prosubstrate to cells in culture. Viable cells reduce the proprietary prosubstrate to generate a substrate for NanoLuc luciferase. This substrate diffuses from cells into the surrounding culture medium, where it is rapidly used by the NanoLuc Enzyme to produce a luminescent signal. The signal correlates with the number of viable cells, making the assay well suited for cytotoxicity studies.
Tox21 Assay Protocol Summary: The mixture of Hek293 cell suspension and reagents were dispensed at 600cells/6 ul/well in 1536-well tissue culture treated black solid bottom plates using a Multidrop dispenser. After the assay plates were incubated at a 37 C/5% CO2 incubator for 5 hours, 23 nL of compounds dissolved in DMSO, positive and negative controls was transferred to the assay plate by a pintool work station. The plates were incubated at 37 C for 40 hours. The luminescence intensity were measured at 0h, 8h, 16h, 24h, 32h and 40h time points using ViewLux plate reader during compound treatment.
% is scaled to controls: 0 for no effect and ±100 for the full control effect; potency is read from the fitted curve at half-maximal effect.

SMILES	activity change, negative = cytotoxicity	Potency
Cc1cccc(S(=O)(=O)O)c1C	-14.2% (inactive)	–
COC(=O)C1=C(C)NC(C)=C(C(=O)OCCc2ccc(N3CCN(C(c4ccccc4)c4ccccc4)CC3)cc2)C1c1cccc([N+](=O)[O-])c1 (stereo not given)	-7.09% [at 35.3 µM] (inactive)	–
NC(=O)C1(N2CCCCC2)CCN(CCCN2c3ccccc3CCc3ccc(Cl)cc32)CC1	-3.38% [at 35.3 µM] (inactive)	–
CCOC(=O)O[C@H](C)OC(=O)c1ccc2c(c1)cc(C(=O)NC1CCN(C(C)C)CC1)n2Cc1cc(-c2ccc(Cl)s2)on1	-0.981% (inactive)	–
Clc1ccc2n[nH]nc2c1	1.35% (inactive)	–
O=C(Nc1cccc(Cl)c1)OCC#CCCl	-2.81% (inactive)	–
CCCCN1C(=O)[C@@H]([C@H](O)C2CCCCC2)NC(=O)C12CCN(Cc1ccc(Oc3ccc(C(=O)O)cc3)cc1)CC2	-11.4% (inactive)	–
Oc1cccc(-c2c3nc(c(-c4cccc(O)c4)c4ccc([nH]4)c(-c4cccc(O)c4)c4nc(c(-c5cccc(O)c5)c5ccc2[nH]5)CC4)C=C3)c1	-5.79% [at 35.3 µM] (inactive)	–
COc1cc(-c2ccc(N=C=O)c(OC)c2)ccc1N=C=O	-10.9% [at 35.3 µM] (inactive)	–
CCN(CC)CCNC(=O)c1c(C)[nH]c(/C=C2\C(=O)Nc3ccc(F)cc32)c1C	4.64% [at 35.3 µM] (inactive)	–
c1ccc(CSCc2ccccc2)cc1	-10.1% (inactive)	–
CCCC(=O)OC[C@@H](OC(=O)CCC)[C@@H](OC(=O)CCC)[C@H](Cn1c2nc(=O)[nH]c(=O)c-2nc2cc(C)c(C)cc21)OC(=O)CCC	-2.66% [at 35.3 µM] (inactive)	–
Cc1cc(=O)oc2cc(N(C)C)ccc12	19.5% (inactive)	–
CCCC1O[C@@H]2C[C@H]3[C@@H]4CCC5=CC(=O)C=C[C@]5(C)[C@H]4[C@@H](O)C[C@]3(C)[C@]2(C(=O)CO)O1 (stereo not given in full)	–	30.9 µM (active)
CC(C)n1nc(-c2cc3cc(O)ccc3[nH]2)c2c(N)ncnc21	-1.71% [at 35.3 µM] (inactive)	–
S=c1[nH]c2ccccc2s1	-2.57% (inactive)	–
O=[N+]([O-])c1cc(Cl)c(Cl)c(Cl)c1Cl	-3.54% (inactive)	–
C/C=C(\C)C(=O)OCc1ccccc1	1.46% (inactive)	–
CN(C)[C@@H]1C(=O)C(C(N)=O)=C(O)[C@@]2(O)C(=O)C3=C(O)c4c(O)cccc4C[C@H]3C[C@@H]12	-1.72% [at 35.3 µM] (inactive)	–
C=CC(=O)OCCn1c(=O)n(CCOC(=O)C=C)c(=O)n(CCOC(=O)C=C)c1=O	8.76% (inactive)	–

SMILES	activity change, negative = cytotoxicity	Potency
COc1cc(/C=C/C(=O)O[C@H]2CC[C@]34C[C@]35CC[C@]3(C)[C@@H]([C@H](C)CCC=C(C)C)CC[C@@]3(C)[C@@H]5CC[C@H]4C2(C)C)ccc1O	-1.51% [at 35.3 µM] (inactive)	–
O=C(Oc1cccc2cccnc12)c1ccccc1	-3.34% [at 35.3 µM] (inactive)	–
O=C(OCC(COC(=O)c1ccccc1)(COC(=O)c1ccccc1)COC(=O)c1ccccc1)c1ccccc1	-14.2% (inactive)	–
CCCCCCCCOC(=O)c1ccc(O)cc1	–	inactive
CCCCN(CCCC)C(=O)N(CCCC)CCCC	15% (inactive)	–
Cc1ccc2oc(CN(Cc3ccccc3)C(=O)Nc3c(F)cc(F)cc3F)c(-c3ccc(Cl)cc3)c2c1	-0.127% (inactive)	–
C1CCCC1	-1.8% (inactive)	–
N=C1N=C(N)c2cc3ccccc3cc21	6.3% (inactive)	–
CC1=C(/C=C/C(C)=C/C=C/C(C)=C/C=O)C(C)(C)CCC1	-8.58% (inactive)	–
CCCCCCCCS(=O)C(C)Cc1ccc2c(c1)OCO2 (stereo not given)	9.51% (inactive)	–
CCCC(C)c1ccccc1O (stereo not given)	-2.27% (inactive)	–
N=C1C=CC(=C(c2ccc(N)cc2)c2ccc(N)cc2)C=C1	-21.9% (inactive)	–
CCCCCCCCCCCCCC[P+](CCCC)(CCCC)CCCC (tested in a mixture with another compound)	-11.9% (inactive)	–
O=C(c1ccc(F)cc1)C1CCN(CCn2c(=O)[nH]c3ccccc3c2=O)CC1	-11.2% [at 35.3 µM] (inactive)	–
CCC(C)Nc1ccc(NC(C)CC)cc1 (stereo not given)	–	19.9 µM (active)
Oc1c(Cl)cc(Cl)c2cccnc12	-3.29% [at 35.3 µM] (inactive)	–
OCCCCCCCCCCCCBr	-1.34% (inactive)	–
CC1=C(C(=O)OC(C)C)C(c2cccc([N+](=O)[O-])c2)C(C(=O)OC2CN(C(c3ccccc3)c3ccccc3)C2)=C(N)N1 (stereo not given)	-0.0414% [at 35.3 µM] (inactive)	–
CCC1=C[C@@H]2CN(C1)Cc1c([nH]c3ccccc13)[C@@](C(=O)OC)(c1cc3c(cc1OC)N(C)[C@H]1[C@@](O)(C(=O)OC)[C@H](OC(C)=O)[C@]4(CC)C=CCN5CC[C@]31[C@@H]54)C2	3.31% [at 35.3 µM] (inactive)	–
OCCN(CCO)c1nc(N2CCCCC2)c2nc(N(CCO)CCO)nc(N3CCCCC3)c2n1	-4.51% [at 35.3 µM] (inactive)	–
